For some assays here: Measured potencies and affinities stand elsewhere.
How the values were obtained:
Parameters in all cases: scale not given: direction of the effect not stated beside the values
[1] = molecular target: Protein translocase subunit SecA (Escherichia coli (strain K12)) (UniProt P10408); assay: Assay to Identify E. coli SecA ATPase Inhibitors; assay type: functional; conditions: 30 µM
[2] = molecular target: T1, Ubiquitin-activating enzyme e1, putative (Leishmania donovani (strain BPK282A1)) (UniProt E9BSI1); assay: Leishmania donovani Ubiquitin Activating Enzyme (LdE1); assay type: functional; conditions: 30 µM
T1 sequence (whole entry): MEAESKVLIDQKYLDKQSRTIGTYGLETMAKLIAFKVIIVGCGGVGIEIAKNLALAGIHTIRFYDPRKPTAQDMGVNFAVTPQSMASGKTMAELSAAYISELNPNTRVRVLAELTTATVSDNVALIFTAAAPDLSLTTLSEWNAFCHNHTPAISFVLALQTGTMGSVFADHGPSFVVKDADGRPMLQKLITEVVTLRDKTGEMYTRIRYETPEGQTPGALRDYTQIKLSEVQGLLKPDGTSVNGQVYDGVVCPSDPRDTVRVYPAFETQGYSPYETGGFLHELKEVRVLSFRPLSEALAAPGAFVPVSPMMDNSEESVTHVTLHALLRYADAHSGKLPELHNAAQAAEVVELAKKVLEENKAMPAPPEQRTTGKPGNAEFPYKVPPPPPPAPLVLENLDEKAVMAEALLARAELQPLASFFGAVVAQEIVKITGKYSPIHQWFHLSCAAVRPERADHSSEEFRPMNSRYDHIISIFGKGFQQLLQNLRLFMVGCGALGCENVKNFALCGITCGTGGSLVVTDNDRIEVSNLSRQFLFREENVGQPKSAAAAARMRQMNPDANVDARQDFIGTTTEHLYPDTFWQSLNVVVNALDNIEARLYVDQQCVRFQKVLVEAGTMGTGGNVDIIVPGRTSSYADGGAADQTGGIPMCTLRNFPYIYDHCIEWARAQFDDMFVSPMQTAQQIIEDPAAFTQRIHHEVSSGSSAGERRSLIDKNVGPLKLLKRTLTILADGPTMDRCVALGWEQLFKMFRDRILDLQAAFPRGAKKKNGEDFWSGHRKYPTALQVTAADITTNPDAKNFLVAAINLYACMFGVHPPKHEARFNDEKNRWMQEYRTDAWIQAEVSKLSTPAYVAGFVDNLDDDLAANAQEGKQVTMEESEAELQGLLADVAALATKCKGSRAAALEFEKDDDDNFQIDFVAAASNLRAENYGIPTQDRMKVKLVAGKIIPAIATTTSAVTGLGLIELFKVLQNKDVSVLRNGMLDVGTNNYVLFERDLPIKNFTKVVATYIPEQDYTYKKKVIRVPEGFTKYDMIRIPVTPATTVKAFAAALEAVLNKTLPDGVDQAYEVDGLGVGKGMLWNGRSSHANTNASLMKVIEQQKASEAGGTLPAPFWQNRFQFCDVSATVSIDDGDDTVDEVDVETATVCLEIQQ

[3] = molecular target: AMP-activated protein kinase, AMPK (Homo sapiens) (UniProt P54646+O43741+P54619+Q9UGJ0+Q9Y478+Q13131+Q9UGI9); assay: AMP-dependent Kinase enzyme assay. An in vitro enzyme assay that detects ADP turnover that is directly proportional to AMPK activity. This uses naive AMPK that is activated during the assay with MK-8722; assay type: functional; conditions: 30 µM
[4] = molecular target: Sialic acid-binding Ig-like lectin 9 (Homo sapiens) (UniProt Q9Y336); assay: Hs-Siglec9 ALPHAscreen SOP 20170721; conditions: 10 µM
Trypanosoma cruzi = assay: Trypanosoma cruzi phosphomannomutase and mannose-1-phosphate guanylyltransferase assay; assay type: functional; conditions: 10 µM
[5] = molecular target: T2, Arginase-2, mitochondrial (Homo sapiens) (UniProt P78540); assay: in vitro enzyme assay to detect the production of urea directly proportional to the activity of Arginase II; assay type: functional; conditions: 33.3 µM; note: in the data most compounds retested in dose-response had high values
T2 sequence (whole entry): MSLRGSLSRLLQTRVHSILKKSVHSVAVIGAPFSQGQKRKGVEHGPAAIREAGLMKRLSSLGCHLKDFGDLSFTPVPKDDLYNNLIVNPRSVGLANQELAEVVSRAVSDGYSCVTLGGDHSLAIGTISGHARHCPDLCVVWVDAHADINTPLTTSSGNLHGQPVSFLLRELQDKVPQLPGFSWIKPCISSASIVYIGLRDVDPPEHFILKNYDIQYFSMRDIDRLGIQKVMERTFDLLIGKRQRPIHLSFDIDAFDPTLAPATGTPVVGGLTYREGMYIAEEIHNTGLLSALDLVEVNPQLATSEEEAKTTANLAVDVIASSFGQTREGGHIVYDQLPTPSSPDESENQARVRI

[6] = molecular target: T3, Proteasome subunit beta (Trypanosoma cruzi) (UniProt O96673); assay: Trypanosoma cruzi proteasome chymotrypsin-like activity (TcProtChymo) assay.; note: in the data most compounds retested in dose-response had high values; assay type: functional; conditions: 9.37 µM
T3 sequence (whole entry): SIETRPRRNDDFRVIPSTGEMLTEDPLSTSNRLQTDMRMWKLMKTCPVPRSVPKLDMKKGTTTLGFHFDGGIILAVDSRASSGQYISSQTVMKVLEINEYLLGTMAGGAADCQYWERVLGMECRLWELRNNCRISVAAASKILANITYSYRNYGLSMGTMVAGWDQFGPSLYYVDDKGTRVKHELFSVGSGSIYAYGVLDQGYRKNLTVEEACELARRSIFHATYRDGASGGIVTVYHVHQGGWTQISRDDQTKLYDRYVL

Homo sapiens = species on record: Homo sapiens; assay: To identify inhibition of the IFN signalling (Jak-Stat) pathway via expression of an eGFP reporter gene under the control of an IFN-stimulated response element (ISRE) containing MxA promoter.; assay type: functional; conditions: 30 µM
[7] = molecular target: T4, Tyrosyl-tRNA synthetase, putative (Trypanosoma cruzi (strain CL Brener)) (UniProt Q4DSP6); assay: Trypanosoma cruzi tyrosyl tRNA synthetase (TcYRS) _High Tyrosine SOP; assay type: functional; conditions: 30 µM; note: in the data most compounds retested in dose-response had high values
T4 sequence (whole entry): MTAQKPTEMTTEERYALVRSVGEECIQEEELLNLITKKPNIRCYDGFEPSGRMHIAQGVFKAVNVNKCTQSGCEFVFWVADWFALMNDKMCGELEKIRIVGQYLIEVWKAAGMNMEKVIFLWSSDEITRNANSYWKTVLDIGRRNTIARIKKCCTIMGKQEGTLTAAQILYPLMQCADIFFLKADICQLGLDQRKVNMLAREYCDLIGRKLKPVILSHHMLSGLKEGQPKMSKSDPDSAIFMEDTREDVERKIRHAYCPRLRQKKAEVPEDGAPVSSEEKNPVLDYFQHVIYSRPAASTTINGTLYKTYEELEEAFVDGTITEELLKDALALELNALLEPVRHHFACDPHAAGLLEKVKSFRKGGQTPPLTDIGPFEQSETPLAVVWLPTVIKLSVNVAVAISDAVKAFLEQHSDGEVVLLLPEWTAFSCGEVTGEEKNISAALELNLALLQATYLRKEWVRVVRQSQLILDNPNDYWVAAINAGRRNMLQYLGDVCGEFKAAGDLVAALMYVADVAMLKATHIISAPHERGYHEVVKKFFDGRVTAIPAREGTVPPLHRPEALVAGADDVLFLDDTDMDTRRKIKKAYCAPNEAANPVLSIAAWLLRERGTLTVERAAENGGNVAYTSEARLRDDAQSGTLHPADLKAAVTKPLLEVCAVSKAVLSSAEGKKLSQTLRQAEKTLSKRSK

[8] = molecular target: T4, Tyrosyl-tRNA synthetase, putative (Trypanosoma cruzi (strain CL Brener)); assay: Trypanosoma cruzi tyrosyl tRNA synthetase (TcYRS) SOP; assay type: functional; conditions: 30 µM
[9] = molecular target: Chromo domain-containing protein 1 (Saccharomyces cerevisiae (strain ATCC 204508 / S288c) (Baker's yeast)) (UniProt P32657); assay: ScCHD-1 Enzyme Inhibition Assay; assay type: functional; conditions: 30 µM; note: in the data most compounds retested in dose-response had high values
Sequence of Chromo domain-containing protein 1 (Saccharomyces cerevisiae (strain ATCC 204508 / S288c) (Baker's yeast)) (P32657 whole entry, the tested form may be a part): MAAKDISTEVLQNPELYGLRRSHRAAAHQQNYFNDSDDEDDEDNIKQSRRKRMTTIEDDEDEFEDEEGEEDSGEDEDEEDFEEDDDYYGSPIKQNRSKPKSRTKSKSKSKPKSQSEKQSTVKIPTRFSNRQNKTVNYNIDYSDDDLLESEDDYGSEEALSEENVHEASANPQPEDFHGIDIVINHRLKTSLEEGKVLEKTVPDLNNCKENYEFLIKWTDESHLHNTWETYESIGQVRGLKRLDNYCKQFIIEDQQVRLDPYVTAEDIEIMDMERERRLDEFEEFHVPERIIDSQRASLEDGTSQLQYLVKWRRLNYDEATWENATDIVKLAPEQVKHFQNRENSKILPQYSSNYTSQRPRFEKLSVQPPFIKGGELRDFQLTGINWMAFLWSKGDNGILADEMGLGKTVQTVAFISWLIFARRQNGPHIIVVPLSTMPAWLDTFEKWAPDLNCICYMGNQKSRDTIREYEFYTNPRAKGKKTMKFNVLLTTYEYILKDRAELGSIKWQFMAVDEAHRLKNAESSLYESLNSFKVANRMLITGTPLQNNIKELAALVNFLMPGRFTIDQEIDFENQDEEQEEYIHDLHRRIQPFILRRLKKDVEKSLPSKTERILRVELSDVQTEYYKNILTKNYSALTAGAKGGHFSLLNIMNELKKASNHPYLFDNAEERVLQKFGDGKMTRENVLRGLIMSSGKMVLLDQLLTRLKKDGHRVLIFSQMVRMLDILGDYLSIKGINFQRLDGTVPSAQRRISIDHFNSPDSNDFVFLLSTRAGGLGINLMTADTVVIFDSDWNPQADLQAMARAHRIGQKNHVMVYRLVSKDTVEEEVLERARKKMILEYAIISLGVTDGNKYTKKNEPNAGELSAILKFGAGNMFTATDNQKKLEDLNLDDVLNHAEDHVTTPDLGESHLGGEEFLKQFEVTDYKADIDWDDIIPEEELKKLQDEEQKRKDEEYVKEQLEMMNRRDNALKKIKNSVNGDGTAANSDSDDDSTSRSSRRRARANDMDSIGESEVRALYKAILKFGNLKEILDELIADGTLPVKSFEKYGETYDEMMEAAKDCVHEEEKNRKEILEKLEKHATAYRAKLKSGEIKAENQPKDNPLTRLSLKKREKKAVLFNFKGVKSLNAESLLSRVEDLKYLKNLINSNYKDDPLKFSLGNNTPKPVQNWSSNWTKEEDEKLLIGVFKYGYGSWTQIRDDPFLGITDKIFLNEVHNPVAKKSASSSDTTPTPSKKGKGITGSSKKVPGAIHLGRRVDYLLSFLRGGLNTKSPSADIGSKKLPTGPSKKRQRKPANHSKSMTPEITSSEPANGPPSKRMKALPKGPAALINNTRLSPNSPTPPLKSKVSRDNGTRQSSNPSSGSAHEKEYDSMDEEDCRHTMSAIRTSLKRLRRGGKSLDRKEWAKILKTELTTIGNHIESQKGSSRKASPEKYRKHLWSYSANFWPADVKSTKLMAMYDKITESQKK

Sequence of Protein translocase subunit SecA (Escherichia coli (strain K12)) (P10408 whole entry): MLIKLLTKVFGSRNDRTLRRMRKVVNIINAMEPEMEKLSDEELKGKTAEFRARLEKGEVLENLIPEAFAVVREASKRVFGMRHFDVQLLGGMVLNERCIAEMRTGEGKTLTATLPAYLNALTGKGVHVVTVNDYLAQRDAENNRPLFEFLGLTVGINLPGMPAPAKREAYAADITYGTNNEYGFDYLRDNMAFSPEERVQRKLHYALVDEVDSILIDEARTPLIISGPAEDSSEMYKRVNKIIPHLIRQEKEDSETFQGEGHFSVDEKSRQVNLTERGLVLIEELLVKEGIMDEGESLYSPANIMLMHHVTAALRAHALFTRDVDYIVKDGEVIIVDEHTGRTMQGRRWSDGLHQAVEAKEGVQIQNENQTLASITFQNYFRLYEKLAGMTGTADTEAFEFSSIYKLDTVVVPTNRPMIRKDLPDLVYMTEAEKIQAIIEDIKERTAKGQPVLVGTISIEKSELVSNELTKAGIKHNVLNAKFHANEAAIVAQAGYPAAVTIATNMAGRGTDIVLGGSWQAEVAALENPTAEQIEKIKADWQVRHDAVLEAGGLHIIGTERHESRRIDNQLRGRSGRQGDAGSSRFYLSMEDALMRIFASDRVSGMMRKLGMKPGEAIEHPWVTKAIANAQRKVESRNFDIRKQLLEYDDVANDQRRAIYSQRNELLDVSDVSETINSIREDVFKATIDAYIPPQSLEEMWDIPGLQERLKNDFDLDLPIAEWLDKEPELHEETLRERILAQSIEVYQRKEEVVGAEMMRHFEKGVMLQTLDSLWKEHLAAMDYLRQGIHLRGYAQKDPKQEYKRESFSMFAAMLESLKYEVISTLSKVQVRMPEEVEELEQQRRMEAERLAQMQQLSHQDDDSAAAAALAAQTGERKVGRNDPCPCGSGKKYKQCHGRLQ
Sequence of Sialic acid-binding Ig-like lectin 9 (Homo sapiens) (Q9Y336 whole entry): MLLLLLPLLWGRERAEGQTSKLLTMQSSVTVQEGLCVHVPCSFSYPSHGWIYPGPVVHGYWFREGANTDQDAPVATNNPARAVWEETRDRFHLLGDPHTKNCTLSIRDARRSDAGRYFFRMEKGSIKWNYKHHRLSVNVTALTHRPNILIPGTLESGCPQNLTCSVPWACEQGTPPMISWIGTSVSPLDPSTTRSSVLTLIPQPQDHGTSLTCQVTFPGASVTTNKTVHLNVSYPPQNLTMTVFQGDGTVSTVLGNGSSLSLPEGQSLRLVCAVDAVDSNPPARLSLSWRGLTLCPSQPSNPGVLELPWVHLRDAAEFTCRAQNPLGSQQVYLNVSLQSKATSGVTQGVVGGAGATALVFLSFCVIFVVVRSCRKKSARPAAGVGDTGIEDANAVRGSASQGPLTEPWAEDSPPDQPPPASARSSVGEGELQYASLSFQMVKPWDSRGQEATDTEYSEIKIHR

Compound	Percent Effect [1]	Percent Effect [2]	Percent Effect [3]	Percent Effect [4]	Percent Effect (Trypanosoma cruzi)	Percent Effect [5]	Percent Effect [6]	Percent Effect (Homo sapiens)	Percent Effect [7]	Percent Effect [8]	Percent Effect [9]
O=C(Cc1ccc2c(c1)CCC2)NCCNc1ncccn1	-2.76%	21.1%	0.848%	1.21%	2.89%	3.96%	18.4%	-17.3%	6.4%	30.9%	-10.6%
CCn1cc(NC(=O)NCC(C)O)cn1 (configuration not stated)	-0.762%	17.7%	-8.6%	-3.54%	-0.85%	4.18%	5.65%	1.36%	8.37%	-24.1%	-7.2%
CN1CCN(C[C@@H]2OC[C@H]3CN(Cc4ccsc4)CC[C@H]32)CC1	-2.51%	0%	1.23%	-2.48%	6.95%	-43.2%	5.81%	-3.23%	3.12%	0%	-4.8%
CNC(=O)CC1CCN(Cc2nc(-c3cccc(Cl)c3)oc2C)CC1	-1.83%	8.11%	-6.08%	19.1%	4.05%	0%	20.2%	4.01%	5.82%	9.76%	-2.39%
Cc1cnn(CC(C)NCc2ccc(S(C)(=O)=O)cc2)c1 (configuration not stated)	-2.77%	13.9%	-0.525%	2.13%	-1.74%	-3.23%	12.3%	0.644%	8.33%	25.3%	-28%
Cn1c(C2CC2)nc2c1CCN(CCOc1ccc(C#N)cc1)C2	-3.25%	-15.6%	4.37%	6.69%	2.43%	-1.07%	4.22%	-24.9%	6.8%	2.44%	-8.18%
Cc1[nH]nc2ncc(C(=O)N3CCN(CC(C)C)CC3)cc12	-2.98%	15.8%	10.4%	-2.95%	7.56%	-3.24%	7.36%	-2.6%	8.37%	23.5%	-7.62%
O=C(CCc1cc2n(n1)CCCN(C(=O)c1cccnc1)C2)NC1CC1	-2.13%	4.17%	-1.68%	-4.93%	-3.21%	-2.21%	10.7%	4.24%	0%	7.69%	-2.05%
CNS(=O)(=O)c1cccc(CNC(=O)c2c(C)oc(C)c2C)c1	-3.91%	19%	6.49%	-6.49%	3.79%	-1.07%	18.4%	7.61%	2.08%	15.2%	53.2%
c1nc(N2CCCCC2Cn2cncn2)c2ccsc2n1 (configuration not stated)	-6.19%	16%	-6.98%	35.1%	11.6%	25.5%	9.59%	16.8%	3.83%	13.6%	-9.92%
CNc1nc2c(s1)C(c1cccc(F)c1F)CC(=O)N2 (configuration not stated)	-2.38%	13.2%	-61.3%	-2.61%	0.876%	4.73%	18.9%	7.67%	-11.7%	-13%	-8.74%
COc1c(CNCc2ccc(CN(C)C)cc2)c(C)nn1C	3.12%	-1.27%	3.93%	0.303%	3.79%	4.95%	9.26%	-11.7%	-3.12%	2.53%	-2.72%
CN(C)C(=O)CSc1nnc(CCNC(=O)OC(C)(C)C)o1	-1.89%	9.33%	6.95%	-7.38%	-8.64%	-13.6%	13.9%	10.4%	-3.17%	2.56%	-10.9%
COC(=O)C(c1cc(F)ccc1F)N(C)C(=O)c1cccnc1O (configuration not stated)	-4.02%	6.33%	7.36%	-2.25%	-1.33%	0.645%	10.3%	-7.9%	1.04%	12.7%	-12.9%
CC(C)Oc1ncccc1CNC(=O)c1cc[nH]n1	-3.9%	8.11%	0.642%	2.46%	-3.3%	-0.802%	-0.18%	3.02%	2.46%	6.17%	-2.93%
CN(CC1(O)CCCN(CCC2CCCCC2)C1=O)C1CCOCC1 (configuration not stated)	-5.39%	10.7%	-4.88%	15.6%	7.5%	6.77%	6.8%	6.58%	4.92%	13.6%	-3.45%
CCn1ccnc1CN1CCN(CCC(=O)NC(C)(C)C)CC1C (configuration not stated)	-2.88%	8.11%	-0.327%	5.56%	3.71%	10%	5.16%	5.99%	10.9%	15.8%	-3.56%
Clc1ccc(OCCN2CCN(CCn3cncn3)CC2)cc1	-0.515%	-5.41%	-3.56%	26.8%	8.69%	-2.86%	4.48%	13.3%	1.59%	14.6%	-8.8%
Cc1nc[nH]c1CN1C[C@@H]2CC[C@H](C1)N(C(=O)CCNS(C)(=O)=O)C2	-4.5%	-1.39%	-15.6%	26.7%	4.57%	17.7%	3.33%	-7.69%	5.26%	7.69%	-4.5%
CCNC(=O)c1nnc2ccc(N3CCOCC3)cc2n1	-7.02%	-1.33%	58.5%	3.63%	-6.09%	-3.7%	7.95%	19.8%	7.41%	7.69%	-13.2%
CC(C)C1CN(C(=O)c2nccnc2N)CCS1 (configuration not stated)	-2.86%	10.4%	-7.56%	11%	3.83%	-92.4%	6.32%	14.5%	3.23%	8.64%	-9.31%
O=C(c1cc[nH]n1)N1CCCC1C1CCN(Cc2ccccc2)CC1 (configuration not stated)	-0.52%	-7.89%	10.9%	1.13%	-7.11%	1.18%	16.6%	-0.106%	4.25%	7.79%	-1.17%

— ChEMBL document CHEMBL3988442, “University of Dundee, Small-Polar-MMV Screening Library” (2021)
